Results from PubChem BioAssay (EPA / NIEHS).
Inconclusive results are not listed. Calls of active or inactive are those of the source. How the source made its calls, unless noted: active means hit-call score of the fitted dose curve at least 0.9, where 1 is the maximum; inconclusive means response in the unintended direction; inactive means score below 0.9.

Assays:
[1] = target: Cellular tumor antigen p53 (Homo sapiens) (UniProt P04637); assay: TOX21_p53_BLA_p2_ratio: Tox21 HCT-116 p53 Agonism Beta-lactamase Assay, Ratio, Phase 2 (AID 2283592)
Summary of the method: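 In this cell-based reporter format, HCT116 cells were dosed with chemicals delivered from DMSO by 217-fold dilution and incubated 16 h at 37C. Emission at 460 and 530 nm after 2 h CCF4-AM loading provided the ratio, fitted upward versus DMSO.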

[2] = target: Cellular tumor antigen p53 (Homo sapiens) (UniProt P04637); assay: TOX21_p53_BLA_p3_ratio: Tox21 HCT-116 p53 Agonism Beta-lactamase Assay, Ratio, Phase 3 (AID 2283596)
Summary of the method: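 HCT116 p53-bla cells (4000/well) given compound in DMSO (217-fold dilution) after 5 h, incubated 16 h at 37C. CCF4-AM substrate 2 h at room temperature; 460/530 nm emission ratio, gain fitted against DMSO.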

[3] = target: Cellular tumor antigen p53 (Homo sapiens) (UniProt P04637); assay: TOX21_p53_BLA_p5_ratio: Tox21 HCT-116 p53 Agonism Beta-lactamase Assay, Ratio, Phase 5 (AID 2283599)
Summary of the method: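 HCT-116 cells carrying a p53-inducible beta-lactamase reporter were seeded at 4000 cells/well and dosed after 5 h with compound in DMSO (217-fold dilution). After 16 h at 37C, CCF4-AM substrate was added for 2 h, and the 460/530 nm emission ratio was scored as gain-of-signal versus DMSO.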

[4] = target: Cellular tumor antigen p53 (Homo sapiens) (UniProt P04637); assay: TOX21_p53_BLA_p4_ratio: Tox21 HCT-116 p53 Agonism Beta-lactamase Assay, Ratio, Phase 4 (AID 2283601)
Summary of the method: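 HCT116 cells carrying an inducible beta-lactamase reporter were plated at 4000 cells/well, rested 5 h, then exposed to compounds in DMSO (217-fold dilution) for 16 h at 37C. CCF4-AM substrate was loaded 2 h at room temperature; 460/530 nm emission ratio scored gain-of-signal versus DMSO.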

[5] = TOX21_TRB_BLA_Antagonist_Followup_viability: Viability Assessment in the Tox21 Thyroid Hormone Receptor beta Antagonism Beta-lactamase (BLA) Follow-Up Assay (AID 2283961)
Summary of the method: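 Viability read as CellTiter-Glo ATP luminescence (loss of signal = cytotoxicity) in the same plates as the TRβ-bla readout. TRβ-LBD/GAL4 UAS-bla HEK293T cells were exposed to compounds, 11 concentrations in triplicate, for 18 h at 37C/5% CO2.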

[6] = TOX21_TR_RXR_BLA_Antagonist_Followup_viability: Viability Assessment in the Tox21 Thyroid Hormone Receptor beta Retinoid X Receptor alpha (RXRa) Antagonism Beta-lactamase (BLA) Follow-Up Assay (AID 2283979)
Summary of the method: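 RXRa-UAS-bla HEK293T cells seeded 2,500/well in phenol red-free DMEM with 2% charcoal-stripped FBS, attached 5 h, then exposed to compounds at 11 concentrations in triplicate for 16 h at 37C/5% CO2. Viability read by CellTiter-Glo ATP luminescence; bidirectional fit versus DMSO.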

[7] = TOX21_p53_BLA_p5_viability: Viability Assessment in the Tox21 HCT-116 p53 Agonism Beta-lactamase Assay, Phase 5 (AID 2283600)
Summary of the method: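 Compounds, pinned from DMSO at 217-fold dilution, were left on the cells for 16 h. The viability endpoint was ATP content measured by CellTiter-Glo luminescence, where falling signal reflects cytotoxicity.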

[8] = test system: Brachyury (BRA) Protein Expression, Deisenroth Lab, TBXT (gene 6862); assay: CCTE_Deisenroth_DEVTOX-GLR_legacy_Bra: (Legacy) CCTE's DevTox GLR-Endo Assay Evaluation of Brachyury (BRA) Protein Expression, Deisenroth Lab (AID 2284329; active means hit-call score of the fitted dose curve at least 0.9, where 1 is the maximum; inactive means score below 0.9)
Summary of the method: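 RUES2-GLR human pluripotent cells differentiated 48 h with two 24-h-interval chemical exposures (1 nM - 200 uM, 10 points); fixed, nuclear-stained, imaged. Bra+ cell percentage (intensity 5x BMAD above pluripotent control median) fitted relative to 0.2% DMSO.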

[9] = CCTE_Deisenroth_DEVTOX-GLR_legacy_CellCount: (Legacy) Viability Assessment in CCTE's DevTox GLR-Endo Assay, Deisenroth Lab (AID 2284331; active means hit-call score of the fitted dose curve at least 0.9, where 1 is the maximum; inactive means score below 0.9); settings: actives raise or lower the signal
Summary of the method: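 RUES2-GLR human pluripotent cells were seeded 24 h, then differentiated 48 h with two compound doses at 24 h intervals (10-point, 1 nM - 200 uM). Fixed nuclei were imaged and counted; bidirectional fitting versus 0.2% DMSO.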

[10] = test system: SRY-box transcription factor 17 (SOX17) Protein Expression, Deisenroth Lab, SOX17 (gene 64321); assay: CCTE_Deisenroth_DEVTOX-GLR_legacy_Sox17: (Legacy) CCTE's DevTox GLR-Endo Assay Evaluation of SRY-box transcription factor 17 (SOX17) Protein Expression, Deisenroth Lab (AID 2284341; active means hit-call score of the fitted dose curve at least 0.9, where 1 is the maximum; inactive means score below 0.9); settings: actives raise or lower the signal
Summary of the method: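 Percent SOX17-positive cells, scored by high-content imaging as mean intensity exceeding pluripotent-control median by 5x BMAD, divided by cell count. Human RUES2-GLR endoderm differentiation, 48 h, two exposures 24 h apart, 1 nM–200 uM; DMSO-referenced bidirectional fitting.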

[11] = test system: SRY-box transcription factor 2 (SOX2) Protein Expression, Deisenroth Lab, SOX2 (gene 6657); assay: CCTE_Deisenroth_DEVTOX-GLR_legacy_Sox2: (Legacy) CCTE's DevTox GLR-Endo Assay Evaluation of SRY-box transcription factor 2 (SOX2) Protein Expression, Deisenroth Lab (AID 2284346; active means hit-call score of the fitted dose curve at least 0.9, where 1 is the maximum; inactive means score below 0.9)
Summary of the method: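 RUES2-GLR human pluripotent cells seeded 24 h, then differentiated 48 h in defined media with two chemical doses 24 h apart (10-point, 1 nM–200 uM). Fixed, nuclear-stained, imaged; % Sox2+ cells (>5x BMAD over endoderm control median), DMSO-subtracted, fitted upward.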

[12] = test system: SRY-box transcription factor 2 (SOX2) Protein Expression, Deisenroth Lab, SOX2 (gene 6657); assay: CCTE_Deisenroth_DEVTOX-GLR_Endo_SOX2: CCTE's DevTox GLR-Endo Assay Evaluation of SRY-box transcription factor 2 (SOX2) Protein Expression, Deisenroth Lab (AID 2284412)
Summary of the method: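 RUES2-GLR human pluripotent cells were seeded 24 h, then differentiated 48 h with two chemical exposures 24 h apart. Cells were fixed, nuclei stained and imaged by high-content microscopy. Endpoint is %SOX2+ cells over cell count, minus 0.2% DMSO control; 10-point series 1 nM–200 uM.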

[13] = test system: SRY-box transcription factor 17 (SOX17) Protein Expression, Deisenroth Lab, SOX17 (gene 64321); assay: CCTE_Deisenroth_DEVTOX-GLR_Endo_SOX17: CCTE's DevTox GLR-Endo Assay Evaluation of SRY-box transcription factor 17 (SOX17) Protein Expression, Deisenroth Lab (AID 2284413; active means hit-call score of the fitted dose curve at least 0.9, where 1 is the maximum; inactive means score below 0.9)
Summary of the method: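 Endpoint: % change in SOX17+ fraction (SOX17+ cells / cell count) vs 0.2% DMSO solvent control. RUES2-GLR reporter cells, 48 h endoderm differentiation, two doses at 24 h intervals, high-content fluorescence imaging, 5 fields/well.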

[14] = test system: Brachyury (BRA) Protein Expression, TBXT (gene 6862); assay: CCTE_Deisenroth_DEVTOX-GLR_Endo_BRA: CCTE's DevTox GLR-Endo Assay Evaluation of Brachyury (BRA) Protein Expression, Deisenroth Lab (AID 2284417; active means hit-call score of the fitted dose curve at least 0.9, where 1 is the maximum; inactive means score below 0.9)
Summary of the method: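 Endpoint is the fraction of BRA reporter-positive cells over total nuclei, corrected by subtracting the 0.2% DMSO value. Chemicals (1 nM - 200 uM, 10 points) were dosed twice during 48 h differentiation of RUES2-GLR cells, read by imaging.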

[15] = CCTE_Deisenroth_DEVTOX-GLR_Endo_CellCount: Viability Assessment in CCTE's DevTox GLR-Endo Assay, Deisenroth Lab (AID 2284420; active means hit-call score of the fitted dose curve at least 0.9, where 1 is the maximum; inactive means score below 0.9)
Summary of the method: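 Nuclei counted by fluorescence microscopy as a surrogate for cell number, expressed as percent change relative to 0.2% DMSO control. Human RUES2-GLR cells, 48 h differentiation, dosed twice; 1 nM - 200 uM series.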

[16] = test system: SRY-box transcription factor 17 (SOX17) Protein Expression, Deisenroth Lab, SOX17 (gene 64321); assay: CCTE_Deisenroth_DEVTOX-GLR_Pluri_SOX17: CCTE's DevTox GLR-Pluri Assay Evaluation of SRY-box transcription factor 17 (SOX17) Protein Expression, Deisenroth Lab (AID 2284427)
Summary of the method: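 Readout: percent SOX17+ cells (SOX17+ count/cell count) by high-content imaging of an inducible fluorescent reporter, corrected for 0.2% DMSO solvent control. RUES2-GLR cells, 48 h differentiation, dosed twice at 24 h intervals, 1 nM - 200 uM.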

[17] = test system: SRY-box transcription factor 2 (SOX2) Protein Expression, Deisenroth Lab, SOX2 (gene 6657); assay: CCTE_Deisenroth_DEVTOX-GLR_Pluri_SOX2: CCTE's DevTox GLR-Pluri Assay Evaluation of SRY-box transcription factor 2 (SOX2) Protein Expression, Deisenroth Lab (AID 2284428; active means hit-call score of the fitted dose curve at least 0.9, where 1 is the maximum; inactive means score below 0.9)
Summary of the method: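 RUES2-GLR (human pluripotent), 48 h post-dosing, 2 exposures q24h, 1 nM–200 uM 10-pt. Fixed, nuclear dye, high-content imaging 5 fields/well. Endpoint: % SOX2+ cells (SOX2+/total count) vs 0.2% DMSO; n≥4.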

[18] = CCTE_Deisenroth_DEVTOX-GLR_Pluri_CellCount: Viability Assessment in CCTE's DevTox GLR-Pluri Assay Evaluation of Total Cell Counts, Deisenroth Lab (AID 2284430; active means hit-call score of the fitted dose curve at least 0.9, where 1 is the maximum; inactive means score below 0.9)
Summary of the method: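 RUES2-GLR human pluripotent cells, seeded 24 h, then differentiated 48 h with two chemical exposures 24 h apart; 10-point series 1 nM - 200 uM. Fixed, nuclear-stained, imaged (5 fields/well); nuclei count as % change vs 0.2% DMSO.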

Measured: outcome

Cellular tumor antigen p53 (Homo sapiens), sequence (P04637 whole entry, looked up): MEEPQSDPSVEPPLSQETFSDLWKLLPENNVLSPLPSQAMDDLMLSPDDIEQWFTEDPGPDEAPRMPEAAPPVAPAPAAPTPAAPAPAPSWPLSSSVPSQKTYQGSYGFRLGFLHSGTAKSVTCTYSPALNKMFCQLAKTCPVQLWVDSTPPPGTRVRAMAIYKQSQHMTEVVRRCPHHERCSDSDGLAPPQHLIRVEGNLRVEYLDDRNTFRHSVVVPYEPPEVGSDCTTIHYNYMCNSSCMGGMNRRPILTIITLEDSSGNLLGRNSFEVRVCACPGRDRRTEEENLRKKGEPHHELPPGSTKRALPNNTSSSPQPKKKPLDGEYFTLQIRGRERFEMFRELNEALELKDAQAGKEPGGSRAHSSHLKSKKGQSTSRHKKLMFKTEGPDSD

CCOC(=O)C1=C[C@]2(CC)CCCN3CCc4c(n1c1ccccc41)[C@@H]32
inactive: [1] | [2] | [3] | [4] | [5] | [6]

CC1(C)S[C@@H]2[C@H](NC(=O)C(C(=O)Oc3ccc4c(c3)CCC4)c3ccccc3)C(=O)N2[C@H]1C(=O)O (stereo not given in full)
inactive: [1] | [2] | [3] | [4]

CC1(C)S[C@@H]2[C@H](NC(=O)Cc3ccccc3)C(=O)N2[C@H]1C(=O)O
inactive: [1] | [2] | [7] | [4] | [8] | [9] | [10] | [11] | [12] | [13] | [14] | [15] | [16] | [17] | [18]
